Screens deposited in PubChem by National Center for Advancing Translational Sciences (NCATS).
HT1080 IDH1KD tx: qHTS for induction of synthetic lethality in tumor cells producing 2HG: qHTS for the HT-1080-IDH1KD cell line | HT-1080 IDH1 knockdown viability, ATP luminescence, 48 h | Potency, µM (series often up to 46.1 µM), actives largely listed as cytotoxic | 360,000 compounds, 2% hits
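Luminescent ATP read-out (CellTiter-Glo, 10 min at room temperature) after 48 h compound exposure at 37 °C gave viability of IDH1-knockdown HT-1080 cells. Activity was normalised to DMSO and cell-free wells, then fitted as concentration-response curves.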
SW480 rerep: A quantitative high throughput screen for small molecules that induce DNA re-replication in SW480 colon adenocarcinoma cells. SW480 DNA re-replication, Hoechst DNA content imaging, 48 h. Potency, µM (series often up to 46.1 µM), hits mostly activators. 340,000 compounds, 1.8% hits. AID 624297, 2012; further: nearly all actives have a fitted effect of over 55% in size
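DNA re-replication was detected as more nuclei of elevated Hoechst intensity after 48 hr exposure to compound (23 nL pinned per well of 250 cells).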
HT1080NT lethal: qHTS for induction of synthetic lethality in tumor cells producing 2HG: qHTS for the HT-1080-NT fibrosarcoma cell line | Potency, µM (doses to about 46.1 µM), most hits filed as cytotoxic | 360,000 compounds, 1.6% hits | HT-1080-NT fibrosarcoma viability, CellTiter-Glo ATP luminescence, 48 h;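 further: NT is the 2HG producing partner of a matched IDH1 knockdown line; nearly all actives have a fitted effect of over 55% in size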
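Compounds were tested in concentration-response format on HT-1080-NT cells for 48 hours at 37 degrees C. Cell viability came from CellTiter-Glo luminescence; curves were classified by r2, response magnitude and activity.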
KB-3-1 cytotox: qHTS assay for MDR1-selective chemotherapeutics: Primary screen using the parental adenocarcinoma cell KB-3-1; KB-3-1 viability, CellTiter-Glo ATP luminescence, 72 h; Potency, µM (series often up to 46.1 µM), usual class: cytotoxic; 400,000 compounds, 1.4% hits; AID 1347075, 2019; further: nearly all actives have a fitted effect of over 60% in size
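Cells are dispensed, compounds pinned in, plates held at 37 °C for 72 h, then CellTiter-Glo is added and luminescence read after 10 minutes. Cell line: parental KB-3-1 in phenol-red-free DMEM, 10% FBS.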
KB-V1 MDR tox: qHTS assay for MDR1-selective chemotherapeutics: Primary screen using the drug-selected MDR subline cells KB-V1. KB-V1 MDR cells viability, CellTiter-Glo, 72 h. Potency, µM (doses to about 46.1 µM), most hits filed as cytotoxic. 400,000 compounds, 3.4% hits. AID 1347076, 2019; further: nearly all actives have a fitted effect of over 60% in size
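KB-V1 cells (P-gp-expressing MDR subline of KB-3-1) in phenol-red-free DMEM with 10% FBS were exposed to library compounds over a concentration series for 72 h at 37 degrees C. Viability read by CellTiter-Glo luminescence; concentration-effect curves fitted after normalization.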
MCF10A rerep: A quantitative high throughput screen for small molecules that induce DNA re-replication in MCF 10a normal breast cells. MCF 10A DNA re-replication, Hoechst nuclear intensity, 48 h. Potency, µM (highest dose often 46.1 µM), hits mostly activators. 350,000 compounds, 2.9% hits. AID 624296, 2012; further: nearly all actives have a fitted effect of over 50% in size
Numbers stand for hits; i = inactive; ? = inconclusive; nt = no result given; ! = not confirmed by another sample; [ ] = dose if it differs, or a comment. Only some compounds are listed: those with a hit (about 7.9% of all), similar ones and a draw of the others. The call rests on the fitted dose curve; in most records, active means well fitted curve in the direction sought with a large enough effect; inconclusive means small, poorly fitted or top-dose-only effect, or another doubt; inactive means no such curve, though single readings can be large; an effect the other way counts as inactive or inconclusive.

SMILES	HT1080 IDH1KD tx	SW480 rerep	HT1080NT lethal	KB-3-1 cytotox	KB-V1 MDR tox	MCF10A rerep
CN(c1ccccc1)S(=O)(=O)c1ccc(C(=O)Nc2nnc(-c3ccco3)o2)cc1	?	21µM	i	?	?	i
OC(COc1ccccc1)CN1CCN(CC(O)COc2ccccc2)CC1 (configuration not stated)	i	i	i	i	i	?
COc1ccc(OC)c(S(=O)(=O)NCC(c2cccs2)N2CCc3ccccc3C2)c1 (configuration not stated)	i	i	i	i	?	i
N#CCCn1cc(/C=C2\NC(=S)N(c3ccccc3)C2=O)c(-c2ccc(-c3ccccc3)cc2)n1	i	?	i	?	i	5.8µM
CC(=O)Nc1ccc(NC(=O)c2ccc(-c3c(C)noc3C)c3ccoc23)cc1	i	nt	i	i	i	nt
O=C(CNCc1ccccc1)Nc1ccc(Cl)cc1	8.2µM	?	8.2µM	10µM	?	18µM
CCCCc1ccc(C(=O)Nc2ccc3nc(N(CC)CC)cc(C)c3c2)cc1	nt	nt	nt	i	i	nt
O=C(NCc1cccs1)c1cc(-c2ccccc2)nc2ccccc12	i	i	i	i	?	?
CCCc1cnc2c(c1SCc1ccc(C(F)(F)F)cc1)c(=O)n(C)c(=O)n2C	nt	nt	nt	i	?	nt
CCC(=O)N1CCC1(C)C(=O)Nc1cccc(OC)c1OC (configuration not stated)	i	nt	i	i	i	nt
N#CC1=C(N)Oc2cc(N)ccc2C1c1ccccc1F (configuration not stated)	16µM	18µM	15µM	?	7.3µM	18µM
COc1ccc(CNC(=O)C(=O)NCC(c2cccnc2)N2CCN(c3ccccc3)CC2)cc1 (configuration not stated)	nt	nt	nt	?	i	nt
Cn1c(C(=O)N2CCN(c3cccc(C(F)(F)F)c3)CC2)cc2sccc21	?	23µM	i	i	i	?
CCCCNC(=O)C(Sc1ccccc1)c1ccccc1 (configuration not stated)	i	i	i	i	15µM	i
Cc1cc(N2CCOCC2)ccc1/C=C1\NC(=O)N(Cc2ccccc2F)C1=O	i	i	i	i	?	5.2µM
COc1ccc(N2CCN(Cc3nnc(-c4cccc(Br)c4)o3)CC2)cc1	nt	nt	nt	i	i	nt
COc1ccccc1CCNC(=O)C(=O)NCC(c1cccs1)S(=O)(=O)c1ccc(C)cc1 (configuration not stated)	nt	nt	nt	i	i	nt
CCCn1c2ccccc2c2cnn(CC(=O)NCC3CCN(Cc4ccc(F)cc4)CC3)c(=O)c21	nt	nt	nt	i	i	nt
NC(CSC(c1ccccc1)(c1ccccc1)c1ccc2c(c1)OCO2)C(=O)O (configuration not stated)	18µM	nt	12µM	i	i	nt
CC(=O)c1c(C(C)=O)c(C)n(-c2nc(-c3ccc(Br)cc3)c(C)s2)c1C	i	?	i	?	?	i
Cc1cc(C)c(NC(=O)CSc2nc(=O)n(Cc3ccco3)c3c2CCC3)c(C)c1	nt	nt	nt	i	i	nt
COc1ccccc1NC(=O)CCCCCN1C(=O)c2cccc([N+](=O)[O-])c2C1=O	i	i	i	i	i	0.92µM
CS(=O)(=O)N(CC(=O)N1CCCCCC1)Cc1ccc(Cl)cc1	i	i	i	i	5.2µM	i
CN(C(=O)CSc1nc2ncccc2o1)c1ccc(F)cc1	nt	nt	nt	i	i	nt
CC(=O)Nc1cccc(C(=O)/C=C/c2ccc(Br)cc2)c1	i	21µM	?	i	?	5.8µM
SMILES	HT1080 IDH1KD tx	SW480 rerep	HT1080NT lethal	KB-3-1 cytotox	KB-V1 MDR tox	MCF10A rerep
O=C(Nc1ccon1)c1ccc2c(c1)OCO2	i	i	i	i	i	i
Cc1ccc2c(C)nc(Nc3nc(CSc4nc5ccccc5[nH]4)cc(=O)[nH]3)nc2c1	11.2µM	i	17.8µM	i	?	i
O=C(N/N=C/c1cccc(Oc2ccc([N+](=O)[O-])cc2[N+](=O)[O-])c1)c1cncc(Br)c1	11µM	?	?	i	i	i
COc1ccc(C2CN=NC23CCCc2ccccc2C3=O)cc1 (configuration not stated)	?	18µM	?	?	?	18µM
COc1cccc(CN(C)CC(=O)Nc2cccc(S(N)(=O)=O)c2)c1OC	i	i	i	i	i	i
CC1=C(C(=O)Nc2ccc(C)cc2C)C(c2ccccc2C)n2ncnc2N1 (configuration not stated)	nt	nt	nt	i	?	nt
Cc1ccc(C)c(N2CCN(C(=O)Cn3cnc4onc(-c5ccc(F)cc5)c4c3=O)CC2)c1	nt	nt	nt	i	i	nt
Cc1ccc(/C=C2\SC(=S)N(CCCC(=O)Nc3cccnc3)C2=O)cc1	i	?	i	?	23µM	?
Cc1ccc(-n2c(Cc3cccn3C)nnc2SCC(=O)N2CCc3ccccc32)cc1	i	i	i	i	6.5µM	i
CCSc1nnc(NC(=O)CSc2nccn2-c2cccc(C)c2)s1	i	i	i	i	16µM	i
O=C(c1c(F)cccc1F)N1CCCC(c2nc(-c3cccs3)no2)C1 (configuration not stated)	i	i	i	i	i	i
O=C(/C=C\c1ccco1)Nc1cc([N+](=O)[O-])ccc1F	?	0.58µM	1.5µM	4.1µM	1.2µM	?
Cc1ccccn1	nt	i	nt	nt	nt	i
CCCCNC(=O)CC1Nc2cc(C)c(C)cc2NC1=O (configuration not stated)	nt	nt	nt	i	i	nt
CCS(=O)(=O)c1ccc2oc(SCC(=O)NCc3ccccc3)nc2c1	i	i	i	i	i	i
CCn1cc(C(=O)OCC(=O)Nc2cc(Cl)ccc2OC)c(=O)c2ccc(C)nc21	nt	nt	nt	i	i	nt
COc1cc2c(cc1OC)C(c1cc(Br)ccc1F)N(C(=O)CCl)CC2 (configuration not stated)	20.6µM	i	20.6µM	?	i	3.26µM
CCS(=O)(=O)c1ccc2oc(SCC(=O)NC34CC5CC(CC(C5)C3)C4)nc2c1	i	i	i	i	15µM	i
CCc1ccc(CNC(=O)Cn2nc(-c3ccc(Cl)cc3)ccc2=O)cc1	nt	nt	nt	i	?	nt
O=C(NCCN1CCC(n2c(=O)[nH]c3ccccc32)CC1)c1ccc(C(F)(F)F)cc1C(F)(F)F	i	nt	i	?	12µM	nt
CCOC(=O)c1c(C)oc2c1c(C=NCCO)c(O)c1ccccc12	23µM	i	?	i	i	?
Cc1nn(Cc2ccc(C(=O)NN)o2)c(C)c1Cl	i	?	i	i	i	?
Clc1ccccc1OCCCCn1ccnc1	i	i	i[9.24 µM]	i	i	i
CCOC(=O)c1[nH]c(CSc2nnc(-c3ccc(OC)cc3)o2)c(C(=O)OCC)c1C	i	i	i	i	?	16µM
Nn1c(SCC(=O)Nc2ccc3c(c2)OCO3)nnc1-c1ccccc1	i	i	i	i	?	i
